Assay results taken from PubChem BioAssay (NCATS).
Records with an inconclusive call do not appear. Activity calls are given as the source filed them. The call rests on the fitted dose curve; in most records, active means well fitted curve in the direction sought with a large enough effect; inconclusive means small, poorly fitted or top-dose-only effect, or another doubt; inactive means no such curve, though single readings can be large; an effect the other way counts as inactive or inconclusive.

What was measured:
[1] = target: Rap guanine nucleotide exchange factor 3 (Homo sapiens) (UniProt O95398); experiment: Confirmatory qHTS for antagonist of cAMP-regulated guanine nucleotide exchange factor 3 (EPAC1) (AID 1645880); details: EPAC1 Rap1B-BODIPY-GDP exchange, fluorescence; activity, negative = inhibition: at 115 µM (top of the series); further: nearly all actives have a fitted effect of over 55% in size; further: potency means the concentration at half of the fitted maximal effect;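 on activity, negative = inhibition: plate controls were DMSO only for no effect and full effect of the ATA control for full effect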
Rap guanine nucleotide exchange factor 3 (Homo sapiens), sequence (O95398 whole entry, looked up): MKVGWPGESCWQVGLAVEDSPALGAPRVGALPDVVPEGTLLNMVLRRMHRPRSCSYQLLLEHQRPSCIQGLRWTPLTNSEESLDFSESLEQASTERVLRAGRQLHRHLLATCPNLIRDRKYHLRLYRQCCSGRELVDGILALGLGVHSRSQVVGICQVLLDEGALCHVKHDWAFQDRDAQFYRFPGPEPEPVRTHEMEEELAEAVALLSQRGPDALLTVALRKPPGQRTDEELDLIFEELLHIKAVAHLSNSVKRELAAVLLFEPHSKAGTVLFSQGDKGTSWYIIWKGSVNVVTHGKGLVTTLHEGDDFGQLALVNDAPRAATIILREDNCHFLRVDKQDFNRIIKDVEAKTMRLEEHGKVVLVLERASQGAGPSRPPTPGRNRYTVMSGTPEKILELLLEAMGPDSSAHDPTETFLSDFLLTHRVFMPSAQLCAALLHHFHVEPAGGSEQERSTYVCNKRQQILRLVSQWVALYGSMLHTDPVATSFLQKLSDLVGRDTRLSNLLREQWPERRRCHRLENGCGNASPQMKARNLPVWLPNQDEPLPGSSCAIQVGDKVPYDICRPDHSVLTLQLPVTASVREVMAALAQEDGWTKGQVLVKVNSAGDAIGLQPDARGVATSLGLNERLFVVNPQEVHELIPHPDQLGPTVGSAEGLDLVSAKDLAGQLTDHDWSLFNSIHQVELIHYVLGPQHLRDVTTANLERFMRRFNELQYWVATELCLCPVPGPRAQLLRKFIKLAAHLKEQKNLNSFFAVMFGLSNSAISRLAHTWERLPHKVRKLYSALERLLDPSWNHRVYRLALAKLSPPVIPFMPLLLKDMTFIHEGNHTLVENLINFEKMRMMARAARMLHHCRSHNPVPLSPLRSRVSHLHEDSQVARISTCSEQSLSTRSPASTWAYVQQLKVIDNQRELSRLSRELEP
Outline: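 Released BODIPY-GDP fluoresces less than Rap1-bound BODIPY-GDP; the signal is followed at 480/540 nm at 5-min intervals over 30 min, after 5 min at room temperature. Reactions contain 100 nM EPAC1, 250 nM RAP1B-BODIPY-GDP and 50 uM GDP; results are normalized to ATA and DMSO.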

[2] = target: Rap guanine nucleotide exchange factor 3 (Homo sapiens) (UniProt O95398); experiment: Confirmatory qHTS for agonist of cAMP-regulated guanine nucleotide exchange factor 3 (EPAC1) (AID 1645881); details: EPAC1 Rap1B BODIPY-GDP exchange fluorescence; series mostly up to 154 µM;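 further: EPAC1 catalysed release of BODIPY-GDP from Rap1B seen as fluorescence loss; 100% = effect of cAMP agonist control; nearly all actives have a fitted effect of over 75% in size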
[3] = target: Rap guanine nucleotide exchange factor 4 (Homo sapiens) (UniProt Q8WZA2); experiment: Confirmatory qHTS for agonist of cAMP-regulated guanine nucleotide exchange factor 4 (EPAC2) (AID 1645884); details: EPAC2 GEF activity, Rap1B-BODIPY-GDP fluorescence; series mostly up to 154 µM;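 further: nucleotide exchange releases bodipy-GDP from Rap1 and this lowers its fluorescence; on the % scale 0 is the no-effect control and ±100 the full control effect; nearly all actives have a fitted effect of over 65% in size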
Rap guanine nucleotide exchange factor 4 (Homo sapiens), sequence (Q8WZA2 whole entry, looked up): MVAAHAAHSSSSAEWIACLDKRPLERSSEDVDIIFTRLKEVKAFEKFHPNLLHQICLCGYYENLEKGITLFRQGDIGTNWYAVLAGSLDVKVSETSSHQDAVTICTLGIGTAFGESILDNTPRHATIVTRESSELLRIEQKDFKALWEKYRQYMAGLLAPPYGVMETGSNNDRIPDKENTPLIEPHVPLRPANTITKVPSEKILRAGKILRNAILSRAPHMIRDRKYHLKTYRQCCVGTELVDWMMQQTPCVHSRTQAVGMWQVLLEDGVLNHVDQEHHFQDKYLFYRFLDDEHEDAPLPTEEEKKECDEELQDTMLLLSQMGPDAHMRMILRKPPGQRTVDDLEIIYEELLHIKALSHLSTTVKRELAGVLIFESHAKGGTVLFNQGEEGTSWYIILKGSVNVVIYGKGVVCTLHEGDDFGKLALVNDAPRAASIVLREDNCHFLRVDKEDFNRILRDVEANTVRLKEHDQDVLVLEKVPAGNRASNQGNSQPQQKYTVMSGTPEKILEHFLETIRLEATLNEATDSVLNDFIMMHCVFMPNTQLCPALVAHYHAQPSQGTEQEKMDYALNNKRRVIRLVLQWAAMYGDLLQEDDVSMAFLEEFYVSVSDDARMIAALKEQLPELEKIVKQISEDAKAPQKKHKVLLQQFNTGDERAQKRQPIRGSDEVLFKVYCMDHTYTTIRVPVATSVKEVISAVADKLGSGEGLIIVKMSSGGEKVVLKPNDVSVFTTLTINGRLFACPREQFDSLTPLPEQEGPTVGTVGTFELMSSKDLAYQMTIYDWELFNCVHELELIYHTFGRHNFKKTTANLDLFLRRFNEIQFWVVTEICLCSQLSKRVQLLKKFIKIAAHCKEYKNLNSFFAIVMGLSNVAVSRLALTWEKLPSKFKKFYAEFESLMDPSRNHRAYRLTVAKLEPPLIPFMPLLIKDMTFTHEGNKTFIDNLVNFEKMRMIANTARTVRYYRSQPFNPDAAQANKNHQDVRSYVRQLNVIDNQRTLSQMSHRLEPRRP

[4] = target: Rap guanine nucleotide exchange factor 3 (Homo sapiens) (UniProt O95398); experiment: Counterscreen qHTS for antagonist of cAMP-regulated guanine nucleotide exchange factor 3 (EPAC1) (AID 1645888); details: Rap1B-BODIPY-GDP nucleotide exchange, fluorescence; series mostly up to 154 µM; further: % of control where 0% means no effect
Outline: (§1)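 Rap1B-BODIPY-GDP 250 nM + GDP 50 uM; cpds 7-pt, final 9.74 nM–152 uM (activator mode) or from 7.32 nM upwards (inhibitor mode); RT; FI 480/540 nm at 5 and 30 min, then ± cAMP, reread.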

[5] = target: Rap guanine nucleotide exchange factor 3 (Homo sapiens) (UniProt O95398); experiment: Counterscreen qHTS for agonist of cAMP-regulated guanine nucleotide exchange factor 3 (EPAC1) (AID 1645889); details: EPAC1 Rap1B-BODIPY-GDP exchange, fluorescence; series mostly up to 154 µM; further: nearly all actives have a fitted effect of over 40% in size; further: potency means the concentration at half of the fitted maximal effect; on activation: % of control where 0% means no effect
Outline: as §1

CCCNC(=O)Cn1c(=O)/c(=C/c2ccc(-c3ccc([N+](=O)[O-])cc3)o2)s/c1=C\C(=O)C(C)(C)C
inactive: Potency [2] | Potency [3] | Potency [4]
active: Potency [1] 37.9 µM | Potency [5] 5.01 µM

O=C(c1ccc(CN2CCc3ccccc3C2)cc1)N1CCCCC1
inactive: Potency [1] | Potency [2] | Potency [3] | Potency [4] | Potency [5]

CN(C)c1ccccc1-c1cc(NC=O)c2ncc(-c3cccc(C(F)(F)F)c3)n2c1
inactive: Potency [2] | Potency [3] | Potency [4] | Potency [5]
active: Potency [1] 47.8 µM

CCC(=O)NC(c1ccc(C)cc1)c1cc([N+](=O)[O-])c2cccnc2c1O (stereo not given)
active: Potency [1] 53.6 µM
inactive: Potency [2] | Potency [3] | Potency [4] | Potency [5]

CNC(=O)CSc1nc2ccccc2c(=O)n1-c1cc(OC)ccc1OC
inactive: Potency [1] | Potency [2] | activation [3] -3% [at 17.1 µM, percent relative to cAMP agonist control] | activity change, negative = inhibition [4] -17.1% [at 30.8 µM] | activation [5] 5.72% [at 30.8 µM]

COc1cc(/C=C2/C(=O)NN(c3ccc(Cl)c(Cl)c3)C2=O)cc([N+](=O)[O-])c1O
inactive: Potency [2] | Potency [3] | Potency [4] | Potency [5]
active: Potency [1] 6.75 µM

Cc1cccc(NC(=O)Cn2c(O)c(N=NC(=O)c3ccccc3O)c3ccccc32)c1
inactive: Potency [2] | Potency [3] | Potency [4] | Potency [5]
active: Potency [1] 75.7 µM

N=c1c(S(=O)(=O)c2ccc(Br)cc2)cc2c(=O)n3ccccc3nc2n1C1CCCC1
inactive: Potency [1] | Potency [2] | Potency [3] | Potency [4] | Potency [5]

Cc1ccc2c(c1)C(=O)CC(c1ccccc1)S2 (stereo not given)
inactive: Potency [1] | Potency [2] | activation [3] -3.98% [at 17.1 µM, percent relative to cAMP agonist control] | activity change, negative = inhibition [4] -21.7% [at 30.8 µM] | activation [5] 6.35% [at 30.8 µM]

Cc1noc(C)c1COc1ccccc1C(=O)NCCc1ccc(Cl)cc1
inactive: Potency [1] | Potency [2] | Potency [3] | Potency [4] | Potency [5]

O=C1C=C(c2ccccc2Oc2ccccc2)C[C@@H](c2ccc(F)cc2)C1
inactive: Potency [1] | Potency [2] | Potency [3] | Potency [4] | Potency [5]

COc1ccc(N=C2NC(=O)S/C2=C\c2ccc(N(C)C)cc2)cc1
inactive: Potency [1] | Potency [2] | Potency [3] | Potency [4] | Potency [5]

Cc1cc(C)nc(SCC(=O)c2ccc(Cl)cc2)n1
inactive: Potency [1] | Potency [2] | Potency [3] | Potency [4] | Potency [5]

CC(C(=O)Nc1ccc(O)c(C(=O)O)c1)N1C(=O)/C(=C/c2cccs2)SC1=S (stereo not given)
active: Potency [1] 37.9 µM
inactive: Potency [2] | Potency [3] | Potency [4] | Potency [5]

CCOC(=O)c1[nH]c2ccc(OCC)cc2c1NC(=O)CN1CCN(c2ccccn2)CC1
inactive: Potency [1] | Potency [2] | Potency [3] | Potency [4] | Potency [5]

COc1ccc(N2C(=O)CSC2c2cccc(F)c2)c(OC)c1 (stereo not given)
inactive: Potency [1] | Potency [2] | activation [3] 2.35% [at 17.1 µM, percent relative to cAMP agonist control] | activity change, negative = inhibition [4] -18.3% [at 30.8 µM] | activation [5] 1.09% [at 30.8 µM]

CCOC(=O)c1c(NC(=O)/C=C/C(=O)O)sc(C)c1-c1ccc(C(C)(C)C)cc1
active: Potency [1] 42.6 µM
inactive: Potency [2] | Potency [3] | Potency [4] | Potency [5]

CCOC(=O)C1CCCN(C(=O)c2cc(-c3ccco3)nc3ccccc23)C1 (stereo not given)
inactive: Potency [2] | Potency [3] | Potency [4] | Potency [5]
active: Potency [1] 15.1 µM

COc1ccccc1CN(C(=O)CNC(=O)c1ccco1)C(C(=O)NCC1CCCO1)c1ccc(OC)c(OC)c1 (stereo not given)
inactive: Potency [1] | Potency [2] | Potency [3] | Potency [4] | Potency [5]

Cc1ccc(C)c(N2CCN(C(=O)CCCn3c(=O)c4cccn4c4cccnc43)CC2)c1
inactive: Potency [1] | Potency [2] | activation [3] 6.05% [at 17.1 µM, percent relative to cAMP agonist control] | activity change, negative = inhibition [4] -21.9% [at 30.8 µM]
active: Potency [5] 0.0089 µM

Cc1ncc(CO)c2c1Oc1nc(-c3ccccc3F)nc(SCC(=O)N(C)c3ccccc3)c1C2
inactive: Potency [2] | Potency [3] | Potency [4] | Potency [5]
active: Potency [1] 30.1 µM
